High-throughput results as filed in PubChem.
An excerpt weighted towards active compounds, which were near 10% of everything screened.
GPT2 inhibitor = blocks human glutamate pyruvate transaminase 2; Q8TD30; Recombinant GPT2, coupled pyruvate oxidase/HRP Amplex Red fluorescence; Potency, µM (series often up to 57.7 µM), without a hit: at the top dose activity change, negative = inhibition, hits mostly inhibitors; 100,000 compounds, 0.25% hits; AID 1671188; also: % is scaled to controls: 0 for no effect and ±100 for the full control effect; nearly all actives have a fitted effect of over 60% in size
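Fluorescence of coupled pyruvate oxidase/HRP/Amplex Red system (50uM Amplex, 30 min, dark) reports pyruvate formed by GPT2. Enzyme reaction: 10ng/uL GPT2, 2mM L-alanine, 250uM a-KG, 30 min room temperature, pH 7.5; 50uM AOA control.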
HEK cytotox = cytotoxic compounds in HEK 293 cells; HEK 293 viability, ATP luminescence (CellTiter-Glo), 48-72 h; Potency, µM (titrated, usually from 115 µM), for the others: at the highest dose activity change, negative = cytotoxicity, usual class: inhibitors; 94,000 compounds, 6.6% hits; also: % is scaled to controls: 0 for no effect and ±100 for the full control effect; nearly all actives have a fitted effect of over 60% in size
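250 HEK 293 cells/well; compound by pintool; incubated 48 or 72 hr at 37 degree Celsius; CellTiter-Glo added, 10 min RT, luminescence imaged.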
hNpr1 antagonist = antagonists of human natriuretic peptide receptor Npr1. HEK293 hNpr1 GloSensor cGMP, ANP-stimulated luminescence. P16066. 76,000 compounds, 1.6% hits. Potency, µM (titrated, usually from 46.3 µM), for inactives: at the highest dose activity change, negative = inhibition, most hits filed as inhibitors. AID 1347048; calls by dose curve; also: % is scaled to controls: 0 for no effect and ±100 for the full control effect; nearly all actives have a fitted effect of over 60% in size
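Compound pre-incubated 30 min at room temperature on GloSensor-loaded HEK293 cells stably carrying hNpr1 and the pGS-40F cGMP biosensor. Stimulation uses hNppA at 0.1 nM final; luminescence is taken at baseline and 20 min post-agonist.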
NIH3T3 tox = kills NIH 3T3 cells. NIH 3T3 viability, CellTiter-Glo ATP luminescence, 48-72 h. 94,000 compounds, 4.3% hits. AID 1345082. Potency, µM (doses to about 96.7 µM), for the others: top-dose activity change, negative = cytotoxicity, most hits filed as inhibitors; also: % is scaled to controls: 0 for no effect and ±100 for the full control effect; nearly all actives have a fitted effect of over 55% in size
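NIH 3T3 cells at 400 cells/well received 23 nL of compound by pintool and were incubated 48 or 72 h at 37 °C. Viability was read as ATP-coupled CellTiter-Glo luminescence.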
Luciferase inh = blocks purified firefly luciferase enzyme activity; P08659; 76,000 compounds, 2.5% hits; purified P. pyralis luciferase, luminescence, biochemical; Potency, µM (doses to about 115 µM), hits mostly inhibitors; also: % is scaled to controls: 0 for no effect and ±100 for the full control effect; nearly all actives have a fitted effect of over 65% in size
Target sequence (P08659 whole entry, looked up): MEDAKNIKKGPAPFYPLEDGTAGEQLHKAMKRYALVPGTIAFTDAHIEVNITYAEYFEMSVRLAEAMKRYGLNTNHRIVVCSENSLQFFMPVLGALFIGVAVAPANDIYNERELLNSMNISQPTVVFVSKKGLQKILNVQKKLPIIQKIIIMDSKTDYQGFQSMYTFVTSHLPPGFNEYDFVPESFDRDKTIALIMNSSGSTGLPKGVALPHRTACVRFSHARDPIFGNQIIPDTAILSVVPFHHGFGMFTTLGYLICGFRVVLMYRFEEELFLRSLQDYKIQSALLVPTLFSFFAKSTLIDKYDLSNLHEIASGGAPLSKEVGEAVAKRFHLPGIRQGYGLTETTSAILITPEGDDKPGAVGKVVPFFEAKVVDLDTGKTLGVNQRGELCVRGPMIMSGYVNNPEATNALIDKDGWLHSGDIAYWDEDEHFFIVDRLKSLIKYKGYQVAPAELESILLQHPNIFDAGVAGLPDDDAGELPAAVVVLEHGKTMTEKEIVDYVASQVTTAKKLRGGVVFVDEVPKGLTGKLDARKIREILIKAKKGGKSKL
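Purified P. pyralis luciferase (10nM final) in 50mM Tris acetate pH 7.5, 10mM Mg acetate, 0.01% Tween-20, 0.05% BSA with 10uM D-luciferin and 10uM ATP. Compounds titrated qHTS. Luminescence imaged on CCD.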
Npr1 antag conf = confirmation of human Npr1 natriuretic peptide receptor antagonists. Potency, µM (doses to about 57.6 µM), for inactives: top-dose activity change, negative = inhibition, most hits filed as inhibitors. 1,400 compounds, 76% hits. shares compounds with hNpr1 antagonist. HEK293 hNpr1 cGMP GloSensor luminescence, ANP-stimulated; calls by dose curve; also: nearly all actives have a fitted effect of over 70% in size
Npr2 selectivity = antagonizes human Npr2, subtype selectivity check; shares compounds with hNpr1 antagonist; HEK293 hNpr2 GloSensor cGMP luminescence, CNP-stimulated; Potency, µM (top dose mostly 57.6 µM), for the others: at the top dose activity change, negative = inhibition, actives largely listed as inhibitors; 1,400 compounds, 67% hits; calls by dose curve; also: nearly all actives have a fitted effect of over 70% in size
FLuc inh counter = inhibits firefly luciferase, false Npr1 antagonist flag; AID 1347047; shares compounds with hNpr1 antagonist; Potency, µM (top dose mostly 57.6 µM), for inactives: top-dose activity change, negative = inhibition, actives largely listed as inhibitors; 1,400 compounds, 0.7% hits; purified FLuc enzyme, luminescence, Km substrate; also: 0% is about no effect
GloSensor ctrl = counter-screen for Npr1 antagonists: GloSensor control cell line; shares compounds with hNpr1 antagonist; 1,400 compounds, 69% hits; Potency, µM (top dose mostly 57.6 µM), for inactives: at the top dose activity change, negative = inhibition, actives largely listed as inhibitors; HEK293 GloSensor cGMP, SNP-stimulated, luminescence; AID 1347051; calls by dose curve; also: % is scaled to controls: 0 for no effect and ±100 for the full control effect; nearly all actives have a fitted effect of over 70% in size
* hit, by the source's call; i = inactive; ? = inconclusive; nt = not tested or not shown; [ ] = another dose, or the depositor's remark. Unless noted, calls follow the shape of the dose curve; as a rule, active = well fitted curve in the direction sought with a large enough effect; inconclusive = small, poorly fitted or top-dose-only effect, or another doubt; inactive = no such curve, though single readings can be large; an effect the other way counts as inactive or inconclusive. Potency is read from the fitted curve at half-maximal effect.

SMILES	GPT2 inhibitor	HEK cytotox	hNpr1 antagonist	NIH3T3 tox	Luciferase inh	Npr1 antag conf	Npr2 selectivity	FLuc inh counter	GloSensor ctrl
Cc1nn2c(c1-c1ccccc1Oc1ccccc1)N(C(=O)Cc1cccc(F)c1)CCC2	?	?	?	39.8µM*	i	?	?	1.4%	-23.1%
O=C(NC1CCCCC1)N1CCC(c2noc(-c3ccccc3)n2)C1 (configuration not stated)	i	?	17.8µM*	?	i	27.3µM*	?	0.3%	27.3µM*
CC(C)CCN1CCc2nc(C(C)C)nc(-c3ccc(O)cc3)c2C1	?	-15.0%[172 µM]	nt	-26.3%[138 µM]	nt	nt	nt	nt	nt
O=C(NC1CCCCC1)c1cn2cc(-c3cccnc3)sc2n1	-5.0%[88.5 µM]	?	nt	?	nt	nt	nt	nt	nt
COCC(=O)N1CCCC1c1nc(CCOc2ccc(F)cc2)no1 (configuration not stated)	4.7%	4.5%	nt	-4.7%	nt	nt	nt	nt	nt
CC(C)c1ccc(CN2CCC3(CC2)OCCN(c2ccc(F)cc2)C3=O)cc1	2.2%[88.5 µM]	?	22.4µM*	?	i	35.3µM*	31.4µM*	-1.9%[86.2 µM]	35.3µM*
CCCN1C(=O)Cc2ccccc2C1C(=O)NCc1cc(OC)ccc1OC (configuration not stated)	i	?	-26.0%	-26.1%	i	?	?	2.9%	-10.8%
O=C1NCCCCCCN(Cc2cccc(OC(F)(F)F)c2)[C@H]2CCC[C@@H]12	-6.5%	?	-8.4%	?	i	nt	nt	nt	nt
COc1ccc(C(=O)N2CCCN(c3cc(-c4ccc(Br)cc4)[nH]n3)CC2)cc1F	?	39.8µM*	11.2µM*	22.4µM*	i	21.7µM*	19.3µM*	-2.7%	15.3µM*
COc1cccc(-c2ccc(C(=O)N3CCC(N[S+](=O)([O-])CCC(F)(F)F)CC3)cc2)c1	i	?	nt	?	nt	nt	nt	nt	nt
CCCCN(C)C(=O)CC1CCN(c2ccnc(OC)n2)CC1	i	?	11.2µM*	?	i	17.2µM*	15.3µM*	5.0%	10.9µM*
COc1cc(F)cc(-c2cnc3[nH]cc(CC(=O)NCc4cccnc4)c3c2)c1	i	?	28.2µM*	?	i	31.4µM*	31.4µM*	?	31.4µM*
CCn1cc(CN2CCCN(S(C)(=O)=O)C(c3ccccc3)CC(=O)NCC2)c(C)n1 (configuration not stated)	i	i	4.0%	-1.7%	i	nt	nt	nt	nt
COCCCNC(=O)c1ccc2nnc(CC3CC3)n2c1	i	-14.0%[172 µM]	nt	-23.0%[138 µM]	nt	nt	nt	nt	nt
COc1cccc([S+](=O)([O-])N2CCC(C(=O)N3CCC(N4CCOC4=O)CC3)CC2)c1	0.0%	i	nt	-9.2%	nt	nt	nt	nt	nt
Cc1nn2c(c1-c1ccccc1C(C)C)N(CCC(C)C)CCC2	-13.7%[88.5 µM]	11.2µM*	2.51µM*	8.91µM*	i	1.57µM*	2.5µM*	-10.2%[86.2 µM]	1.77µM*
O=C(N[C@H]1CCN2C(=O)c3cc(-c4ccc(F)cc4F)ccc3NC(=O)[C@H]12)c1cccs1	-11.4%	?	-22.7%	?	i	?	?	?	-23.3%
Cc1noc(C)c1-c1cc2c(c(-c3ccccc3)c1)C(=O)N(C)C2	i	39.8µM*	28.2µM*	?	i	28µM*	17.7µM*	0.5%[86.2 µM]	17.7µM*
COC(=O)N1CCC(N2C(=O)c3c(c(C)nn3-c3ccccc3)C2C(C)C)CC1 (configuration not stated)	nt	?	nt	-21.1%	nt	nt	nt	nt	nt
COc1ccc2ccc(OCc3nc(C(=O)N4CCCC(C(N)=O)C4)co3)cc2c1 (configuration not stated)	-6.2%	?	11.2µM*	?	i	13.7µM*	19.3µM*	-18.6%	10.9µM*
O=C(NCCc1cccc(Oc2ccccc2)c1)[C@H]1CCC[C@H](O)C1	0.5%[11.5 µM]	?	14.1µM*	-35.0%	i	24.3µM*	21.7µM*	0.7%	21.7µM*
Cc1nn2c(c1-c1ccccc1Oc1ccccc1)N(C(=O)COc1ccccc1)CCC2	1.7%[88.5 µM]	79.4µM*	?	?	i	31.4µM*	22.2µM*	1.2%[86.2 µM]	?
CCC(C)NC(=O)c1ccc(-c2nnc3ccc(NC(=O)C4CC4)cn23)cc1 (configuration not stated)	-10.2%	?	-0.3%	?	i	nt	nt	nt	nt
COCc1nc(-c2ccc(OC3CN(S(=O)(=O)c4ccccc4C)C3)cc2)no1	-19.3%	14.1µM*	11.2µM*	?	i	12.2µM*	19.3µM*	1.2%	15.3µM*
Cc1ccc(CNC(=O)N2CCC(Oc3ccc(-c4noc(C)n4)cc3)C2)cc1 (configuration not stated)	-5.8%	?	20µM*	?	i	?	-28.2%	-16.9%	-18.2%
O=S(=O)(c1cccc(F)c1)N1CCC2(CC1)CC(Cc1nc(C3CC3)no1)CCO2 (configuration not stated)	3.3%	44.7µM*	11.2µM*	?	i	24.3µM*	24.3µM*	3.3%	21.7µM*
COc1ccccc1-c1cccc(CN2CCC(N[S+](C)(=O)[O-])CC2)c1	i	?	nt	?	nt	nt	nt	nt	nt
CS(=O)(=O)N1CCCN(Cc2ccc(F)cc2F)CCNC(=O)CC1c1ccccc1 (configuration not stated)	3.0%	2.9%	0.1%	-18.6%	i	nt	nt	nt	nt
Cc1ccc(CN2CCCCCCNC(=O)[C@@H]3CCC[C@@H]32)s1	i	?	-0.5%	?	i	nt	nt	nt	nt
Cc1nc(CN(C)C(=O)c2cc(Cn3c(C)nc4ccccc43)on2)cs1	-5.9%	?	10µM*	?	i	19.3µM*	17.2µM*	1.2%	13.7µM*
